Screening data (PubChem BioAssay)
TGFb inhibitor – qHTS for Inhibitors of TGF-b; HepG2 CAGA-GFP TGF-b/SMAD3 reporter, GFP fluorescence, 18 h; TGF-beta stimulated, 500 pg/mL final; Potency, µM (series often up to 46.1 µM), most hits filed as inhibitors; 1.2% of 410,000 active; also: nearly all actives have a fitted effect of over 65% in size
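Smad-responsive CAGA-GFP expression was quantified in HEPG2 cells exposed to compounds and 500 pg/mL final TGF-beta for 18 h at 37 degrees C; unstimulated wells defined full inhibition.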
KB-V1 cytotox – qHTS assay for MDR1-selective chemotherapeutics: Primary screen using the drug-selected MDR subline cells KB-V1. Potency, µM (highest dose often 46.1 µM), actives largely listed as cytotoxic. 3.4% of 400,000 active. KB-V1 MDR cells viability, CellTiter-Glo, 72 h; also: nearly all actives have a fitted effect of over 60% in size
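In this primary screen, KB-V1 cells overexpressing P-gp are incubated with library compounds (lowest to highest concentration) for 72 h at 37 degrees C before a luminescent ATP viability read.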
HepG2 tox – qHTS for Inhibitors of TGF-b: Cytotox Counterscreen; HepG2 CAGA-GFP viability, ATP luminescence, 18 h; Potency, µM (titrated, usually from 46.1 µM), actives largely listed as cytotoxic; AID 588856, 2011; 0.76% of 410,000 active
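CellTiter-Glo luminescence gave cytotoxicity after 18 hours at 37 degrees C. The cells were HepG2 CAGA-GFP in 1% FBS DMEM, stimulated with 500 pg/mL TGF-beta after compound addition. %Activity was normalised to no-cell wells (complete cell-killing) and DMSO (no toxicity), and curves were fitted and classified.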
KB-3-1 cytotox – qHTS assay for MDR1-selective chemotherapeutics: Primary screen using the parental adenocarcinoma cell KB-3-1; Potency, µM (titrated, usually from 46.1 µM), hits mostly cytotoxic; AID 1347075, 2019; KB-3-1 viability, CellTiter-Glo ATP luminescence, 72 h; 1.4% of 400,000 active; also: nearly all actives have a fitted effect of over 60% in size
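Here the drug-naive KB-3-1 line serves as comparator for MDR sub-line selectivity; cells received compound titrations, 72 h at 37 °C, then CellTiter-Glo readout.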
HT1080NT lethal – qHTS for induction of synthetic lethality in tumor cells producing 2HG: qHTS for the HT-1080-NT fibrosarcoma cell line; 1.6% of 360,000 active; HT-1080-NT fibrosarcoma viability, CellTiter-Glo ATP luminescence, 48 h; Potency, µM (doses to about 46.1 µM), hits mostly cytotoxic;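 also: NT is the 2HG producing partner of a matched IDH1 knockdown line; nearly all actives have a fitted effect of over 55% in size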
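Compounds were tested in concentration-response format on HT-1080-NT cells for 48 hours at 37 degrees C. Cell viability came from CellTiter-Glo luminescence; curves were classified by r2, response magnitude and activity.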
HT1080 IDH1KD tx – qHTS for induction of synthetic lethality in tumor cells producing 2HG: qHTS for the HT-1080-IDH1KD cell line | HT-1080 IDH1 knockdown viability, ATP luminescence, 48 h | Potency, µM (doses to about 46.1 µM), actives largely listed as cytotoxic | AID 686971, 2013 | 2% of 360,000 active
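Using the IDH1-knockdown HT-1080 line run in the same batch and compound series as the NT line, viability after 48 h at 37 °C was determined by CellTiter-Glo luminescence and expressed as % activity.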
Of the large screens only hits and unclear results are named; the others gave an inactive call. Shown are actives, neighbours in structure and some others; about 6.6% of the full set was active somewhere. Calls follow the shape of the dose curve; as a rule, active = well fitted curve in the direction sought with a large enough effect; inconclusive = small, poorly fitted or top-dose-only effect, or another doubt; inactive = no such curve, though single readings can be large; an effect the other way counts as inactive or inconclusive.

Cc1n[nH]c(C)c1CCc1nc2c3ccccc3nc(SCC(=O)Nc3ccccc3F)n2n1	TGFb inhibitor inconclusive, HT1080NT lethal inconclusive, HT1080 IDH1KD tx inconclusive
COc1ccccc1C(=O)N1CCN(c2cccc(C(F)(F)F)c2)CC1	KB-V1 cytotox 2.91µM, KB-3-1 cytotox 5.17µM, HT1080NT lethal 14.6µM, HT1080 IDH1KD tx 9.2µM
COc1ccc(-c2cnc3c(NC=O)cc(-c4cc(OC)c(OC)c(OC)c4)cn23)cc1OC	KB-V1 cytotox 23µM, KB-3-1 cytotox inconclusive, HT1080NT lethal inconclusive, HT1080 IDH1KD tx inconclusive
Cc1nc(CSc2nc3[nH]ncc3c(=O)n2-c2ccccc2)cs1	none
CCCCC1CCC(C(=O)N2CC(=O)Nc3ccc(Br)cc3C2c2ccc(F)cc2)CC1 (centres undefined)	TGFb inhibitor inconclusive (no result: HT1080NT lethal, HT1080 IDH1KD tx)
COc1ccc(CC(C)N2CCN(c3cccc(C(F)(F)F)c3)CC2)cc1OC (centres undefined)	KB-V1 cytotox 18.4µM, HT1080NT lethal inconclusive, HT1080 IDH1KD tx inconclusive
Cc1ccc(N2CCN(c3ncnc4onc(-c5ccc(F)cc5)c34)CC2)c(C)c1	none (no result: HT1080NT lethal, HT1080 IDH1KD tx)
Cc1c(C(=O)N2CCC(C)CC2)oc2ccc3c(c12)C(O)CC1(CCCCC1)O3 (centres undefined)	TGFb inhibitor inconclusive, KB-3-1 cytotox inconclusive, HT1080NT lethal inconclusive, HT1080 IDH1KD tx 9.2µM
O=C(C[n+]1c(Cl)cc(Cl)c2ccccc21)c1ccccc1	none (no result: HT1080NT lethal, HT1080 IDH1KD tx)
COc1cc(-c2nnn(CC(=O)Nc3ccc(OC(F)(F)F)cc3)n2)cc(OC)c1OC	TGFb inhibitor inconclusive (no result: HT1080NT lethal, HT1080 IDH1KD tx)
COc1ccc(-c2nc3nc(C)cc(N4CCN(c5cccc(C(F)(F)F)c5)CC4)n3n2)cc1	none (no result: HT1080NT lethal, HT1080 IDH1KD tx)
O=c1[nH]c2cc3c(cc2cc1CN(Cc1ccccc1)Cc1nnnn1Cc1ccco1)OCCO3	KB-V1 cytotox 23µM, HT1080 IDH1KD tx inconclusive
COc1ccc(C(CCNCc2ccc(OC)c(OC)c2)c2ccc(F)cc2)cc1 (centres undefined)	none
COc1ccccc1OCCCCCc1c(C)n[nH]c1C	KB-V1 cytotox 4.6µM, KB-3-1 cytotox inconclusive
O=C(CSC1=Nc2ccccc2C2=NC(c3ccccc3)C(=O)N12)NC1CCCCC1 (centres undefined)	none
Oc1ccc(C=NNC(=S)Nc2cccnc2)nc1	TGFb inhibitor inconclusive, KB-V1 cytotox 3.7µM, HT1080NT lethal inconclusive, HT1080 IDH1KD tx inconclusive
COc1cc(C(=O)NC2(C(F)(F)F)C(=O)NC(C)=C2C#N)cc(OC)c1OC (centres undefined)	none (no result: HT1080NT lethal, HT1080 IDH1KD tx)
Nc1cccc(/C=C/c2ccnc3ccccc23)c1	KB-V1 cytotox inconclusive, KB-3-1 cytotox inconclusive (no result: HT1080NT lethal, HT1080 IDH1KD tx)
COc1ccc(-c2cc(-c3ccc(C)cc3)n[nH]2)c(O)c1	TGFb inhibitor inconclusive, HT1080 IDH1KD tx inconclusive
CC1=CC(=C(c2ccc(N)cc2)c2ccc(N)cc2)C=CC1=N	TGFb inhibitor inconclusive, KB-V1 cytotox inconclusive, KB-3-1 cytotox 2.3µM (no result: HT1080NT lethal, HT1080 IDH1KD tx)
O=[N+]([O-])c1cc(/C=N/NC(=S)Nc2ccccc2Cl)ccc1Cl	KB-V1 cytotox inconclusive, KB-3-1 cytotox 18µM, HT1080NT lethal inconclusive, HT1080 IDH1KD tx inconclusive
O=C(Nc1nc(-c2ccccc2)cs1)c1ccccc1NS(=O)(=O)c1ccc(F)cc1	TGFb inhibitor inconclusive, KB-V1 cytotox 16µM, KB-3-1 cytotox 6.5µM, HT1080NT lethal 6.5µM, HT1080 IDH1KD tx inconclusive
COc1ccc(-c2cc(NC=O)c3ncc(-c4cc(OC)c(OC)c(OC)c4)n3c2)cc1	KB-V1 cytotox 0.046µM, KB-3-1 cytotox inconclusive, HT1080NT lethal inconclusive, HT1080 IDH1KD tx inconclusive
O=C1C2C3C=CC(C3)C2C(=O)N1/N=C/c1cn(Cc2ccc(F)cc2)c2ccccc12 (centres undefined)	TGFb inhibitor inconclusive, HepG2 tox 0.89µM, KB-3-1 cytotox inconclusive, HT1080 IDH1KD tx inconclusive
COc1ccc(NC(=O)CSc2nnc(-c3ccccc3C)n2C)cc1	KB-V1 cytotox 14.6µM
COc1cccc(CNC(=O)c2cc3n(n2)CCCN(Cc2ccc(C)cc2)C3=O)c1OC	none (no result: HT1080NT lethal, HT1080 IDH1KD tx)
S=C(Nc1cccc(Cl)c1)Nc1cccc2cnccc12	KB-V1 cytotox 23µM, KB-3-1 cytotox 18µM
Cc1ccccc1-n1c(SCC(=O)NCc2cccs2)nc2ccccc2c1=O	KB-V1 cytotox 5.8µM
NS(=O)(=O)c1cccc(NC(=O)CSc2n[nH]c(-c3ccccc3Br)n2)c1	none
CC(C)CNC(=O)CSc1nc2scc(-c3ccccc3)c2c(=O)[nH]1	TGFb inhibitor inconclusive, KB-V1 cytotox inconclusive
COc1cccc(/C=N/NC(=O)CSCC(=O)Nc2ccccc2)c1O	KB-3-1 cytotox inconclusive, HT1080NT lethal 3.98µM, HT1080 IDH1KD tx 2µM
Cc1ccc(C(=O)O)cc1N1C(=O)c2cccc3c([N+](=O)[O-])ccc(c23)C1=O	TGFb inhibitor inconclusive, KB-3-1 cytotox inconclusive, HT1080NT lethal 16µM, HT1080 IDH1KD tx inconclusive
COCCSc1ncnc2c1oc1nc3c(cc12)COC(C)(C)C3	KB-3-1 cytotox inconclusive, HT1080 IDH1KD tx inconclusive
CC(C)Oc1ccc(C(CCNCc2ccc(O)cc2)c2ccccc2)cc1 (centres undefined)	TGFb inhibitor 14µM, KB-V1 cytotox 18µM, KB-3-1 cytotox inconclusive, HT1080NT lethal inconclusive, HT1080 IDH1KD tx inconclusive
O=C(NCc1ccccc1Cl)C(=O)NCC(c1ccco1)S(=O)(=O)c1cccs1 (centres undefined)	none (no result: HT1080NT lethal, HT1080 IDH1KD tx)
CN(C)c1ccc(/C=C2/CCc3ccccc32)cc1	TGFb inhibitor 16µM (no result: HT1080NT lethal, HT1080 IDH1KD tx)
O=C(Nc1c(F)cc(F)cc1Br)c1cc(S(=O)(=O)N2CCN(c3ccccn3)CC2)ccc1F	TGFb inhibitor inconclusive
O=C1CN(C(=O)COc2ccc(Cl)cc2Cl)C(c2ccc(F)cc2)c2cc(F)ccc2N1 (centres undefined)	none (no result: HT1080NT lethal, HT1080 IDH1KD tx)
COc1ccc(OCCCc2c(C)n[nH]c2C)cc1	HT1080 IDH1KD tx inconclusive
COc1ccc(NC(=O)c2sc3nc4c(cc3c2N)CN(C(C)C)CC4)c(OC)c1	none (no result: HT1080NT lethal, HT1080 IDH1KD tx)
Cc1cnc(C(=O)N2CCN(S(=O)(=O)c3cc(C(F)(F)F)cc(C(F)(F)F)c3)CC2)cn1	TGFb inhibitor inconclusive, KB-V1 cytotox inconclusive
COc1ccc(NC(=O)N2CCN(c3cccc(C(F)(F)F)c3)CC2)cc1OC	TGFb inhibitor inconclusive, KB-V1 cytotox 13µM
O=C(CSc1n[nH]c(-c2ccccc2O)n1)N1CCCc2ccccc21	KB-V1 cytotox inconclusive, KB-3-1 cytotox inconclusive, HT1080NT lethal inconclusive, HT1080 IDH1KD tx 16µM
Cc1ccc(NC(=O)CSc2nnc(-c3cccs3)n2Cc2ccco2)cc1	none
